Compounds without any hit were thinned out: in the full panel of roughly 79,000, 15% have a hit. Active and inactive are the calls of the source. Rule as the data show it: active = growth inhibition above about 70%; inactive = the rest.
Tests used:
[1] = NCI Yeast Anticancer Drug Screen. Data for the rad50 strain (AID 155);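 also: 0% = growth of vehicle-only cultures of the same strain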; conditions: S. cerevisiae rad50 strain growth inhibition; at 50.0 µM; active compounds read high
How it was run: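 Relative growth inhibition (compound vs vehicle) was measured in yeast with a defined repair-gene alteration.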

[2] = NCI Yeast Anticancer Drug Screen. Data for the mec2-1 strain (AID 157); conditions: S. cerevisiae mec2-1 strain, at 50.0 µM, active compounds read high
How it was run: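 mec2-1 yeast strain, carrying an alteration in DNA damage repair or cell cycle control, was exposed to compounds; growth inhibition was measured relative to vehicle-treated controls.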

[3] = NCI Yeast Anticancer Drug Screen. Data for the sgs1 mgt1 strain (AID 161);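 also: 0% = growth of cultures given vehicle only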; conditions: S. cerevisiae sgs1 mgt1 strain, at 50.0 µM, active compounds read high
How it was run: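 Growth of a repair-deficient yeast mutant was monitored after compound treatment and expressed as inhibition relative to vehicle-treated cultures.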

[4] = NCI Yeast Anticancer Drug Screen. Data for the cln2 rad14 strain (AID 165);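 also: 0% = growth equal to vehicle treated cultures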; conditions: S. cerevisiae cln2 rad14 strain, at 50.0 µM, active compounds read high
How it was run: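 Yeast carrying cln2 and rad14 alterations (cell cycle control and DNA damage repair) were exposed to compounds. Growth inhibition was measured against vehicle-treated controls.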

[5] = NCI Yeast Anticancer Drug Screen. Data for the bub3 strain (AID 167); conditions: S. cerevisiae bub3 mutant strain, at 50.0 µM, active compounds read high
How it was run: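 Screening used yeast with an engineered genetic alteration affecting cell cycle control. Compound-exposed cultures were compared with vehicle cultures, and reduced growth was taken as inhibition.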

[6] = NCI Yeast Anticancer Drug Screen. Data for the mlh1 rad18 strain (AID 175); conditions: S. cerevisiae mlh1 rad18 strain growth inhibition; at 50.0 µM; active compounds read high
How it was run: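 Growth inhibition of the yeast strain was measured after compound exposure and expressed relative to vehicle-treated controls. The strain carries defined defects in DNA damage repair.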

Measured: growth inhibition

c1ccc(-c2ccc(-c3cc4ccccc4c4ccccc34)cc2)cc1
inactive: [1] -13.8% | [2] -15% | [3] -17.2% | [4] -5.8% | [5] -10.3% | [6] -9.2%

C(#Cc1ccccc1)/C=C/C(=C\c1ccccc1)c1ccccc1
inactive: [1] 6.6% | [2] 4.9% | [3] -4.9% | [4] 11.8% | [5] 20.8% | [6] 33.5%

Cc1ccc(OS(=O)Nc2cccc(N)c2)cc1 (stereo not drawn)
inactive: [1] -5.35% | [2] -12.1% | [3] -13.9% | [4] -22.1% | [5] -8.4% | [6] -10.3%

O=C1CCCC2(c3ccc([N+](=O)[O-])cc3)C1C1C(=O)CCCC12c1ccc([N+](=O)[O-])cc1 (stereo not drawn)
inactive: [1] 44% | [2] -0.6% | [3] 14.2% | [4] 12.6% | [5] 5.4% | [6] 5.5%

CCN(CC)CCOC(=O)c1ccc(N=Nc2ccc(O)cc2O)cc1
inactive: [1] -12.8% | [2] -2.7% | [3] -1.3% | [4] -21.7% | [5] -24.5% | [6] -17.1%

CCc1c(Cc2[nH]c(Cc3[nH]c(C=O)c(C)c3CC)c(CC)c2CC)[nH]c(C=O)c1C
inactive: [1] 5.25% | [2] -7.5% | [3] -5.85% | [4] -45.9% | [5] -0.75% | [6] -8.75%

CCOC(=O)CCC(=O)OCC
inactive: [1] 21.6% | [2] 7.05% | [3] 0% | [4] 16.9% | [5] 9.85% | [6] 10.6%

O=[N+]([O-])c1ccc(-c2cc3ccccn3c2)cc1
inactive: [1] -5.1% | [2] -46.2% | [3] -9.7% | [4] -11.8% | [5] 11.8% | [6] -18.1%

CC[n+]1ccc(-c2ccccc2)o1
inactive: [1] 3.6% | [2] 13.1% | [3] 2.25% | [4] 27.3% | [5] 28.4% | [6] -4.75%

CN1C(=O)N(C)C2=NC(=O)N(C)C2(C(Cl)(Cl)Cl)C1=O (stereo not drawn)
inactive: [1] 45.3% | [2] 32.2% | [3] 47.4% | [4] 24.6% | [5] 21.6% | [6] 58%

COc1ccc(S(=O)Cc2cc(OC)c(OC)c(OC)c2)cc1 (stereo not drawn)
inactive: [1] -7.9% | [2] -19.9% | [3] -61.7% | [4] -19.8% | [5] -14.3% | [6] -23.7%

C/C=N\C(N)=S
inactive: [1] 1.45% | [2] -1.3% | [3] 4.8% | [4] 9.05% | [5] 9.8% | [6] 1%

COC(=O)C1=C(C(=O)OC)SC(=C2c3ccsc3-c3sccc32)S1
inactive: [1] -31.3% | [2] -6.2% | [3] -7.45% | [4] 19% | [5] 1.3% | [6] -4.5%

COc1ccc(NC2C(=O)C3(C)CCC2C3(C)C)cc1 (stereo not drawn)
inactive: [1] -17.2% | [2] -10.9% | [3] -8.25% | [4] -49.3% | [5] 12.2% | [6] -41.1%

CCCCOC(=O)c1cc(/C=C\c2ccccc2)on1
inactive: [1] -12.9% | [2] -2.45% | [3] 3.1% | [4] -69.6% | [5] 30.6% | [6] 9.25%

CCCC[N+](CCCC)(CCCC)CC(=O)[O-]
inactive: [1] 5.7% | [2] -3.1% | [3] -19.8% | [4] -45.1% | [5] -8.3% | [6] -24.6%

O=c1nc2n(cc1/C=C\Br)C1CC(O)C(CO2)O1 (stereo not drawn)
inactive: [1] -51% | [2] -24.6% | [3] -24.1% | [4] 13.3% | [5] -1.5% | [6] -23.6%

O=C1N=C2C=CC=CN2CC1O (stereo not drawn)
inactive: [1] -0.4% | [2] -11.2% | [3] -7.7% | [4] -13.2% | [5] 11.5% | [6] 15.3%

Cc1c(C)c2cc3c(=O)c(CCl)coc3c(C)c2oc1=O
inactive: [1] 22.4% | [2] 1.15% | [3] 16% | [4] 15.6% | [5] -7.15% | [6] -5.95%

COc1ccc(C2c3cc4c(cc3OC(C)(O)C2C)OCO4)c(OC)c1OC (stereo not drawn)
inactive: [1] 3.45% | [2] 5.7% | [3] -1.4% | [4] -9.25% | [5] -5.1% | [6] 18.9%

CC1CN(C(=O)Nc2ccc([N+](=O)[O-])cc2)CC(C)O1 (stereo not drawn)
inactive: [1] -16.1% | [2] -36.5% | [3] 13.7% | [4] 3.5% | [5] -3.65% | [6] 6.25%

C=CC(=O)NC(C)C(=O)O (stereo not drawn)
inactive: [1] -4.45% | [2] -2.5% | [3] 0% | [4] -7.05% | [5] -10.9% | [6] -4.15%

CCCCCCCCCCCCCCCCOCC(O)CO (stereo not drawn)
inactive: [1] -8.55% | [2] -29.2% | [3] 1.25% | [4] -5.65% | [5] -17.1% | [6] -56.9%

COc1cc2c(cc1C)C1=C(C)C(=O)OC1[C@@H](O)[C@@H]2C (stereo partly drawn)
inactive: [1] 16.9% | [2] 11.6% | [3] 18.4% | [4] 3.45% | [5] 18.9% | [6] 18.8%

COc1ccc(C(=O)Sc2c(-c3ccccc3)c(=O)n(-c3ccccc3)c(=S)n2-c2ccccc2)cc1
inactive: [1] 0.75% | [2] -4.9% | [3] 2.45% | [4] 1.7% | [5] 0.6% | [6] 10.1%

Cc1cc(C)nc(NS(=O)(=O)c2ccc(NC(=O)c3cccn4c(=O)c5ccccc5nc34)cc2)n1
inactive: [1] 12.7% | [2] 0.6% | [3] 16.9% | [4] 27.6% | [5] 27.1% | [6] 0.25%

CC(CNC(=O)c1ccccc1)(CNC(=O)c1ccccc1)[N+](=O)[O-]
inactive: [1] 8.95% | [2] 1.35% | [3] -3.2% | [4] 6.75% | [5] 0.8% | [6] 3.85%

O=C(Nc1ccc2ccccc2c1)OC1CCS(=O)(=O)C1 (stereo not drawn)
inactive: [1] -0.75% | [2] -3.9% | [3] 6.1% | [4] 20.4% | [5] -1.8% | [6] -8.25%

O=C(OCCNC1CCCCC1)c1ccc([N+](=O)[O-])cc1
inactive: [1] 8.85% | [2] 2.5% | [3] 1.45% | [4] -43.5% | [5] -4.5% | [6] 11.3%

[N-]=[N+]=NCC1OCOC1C1OCOC1CN=[N+]=[N-] (stereo not drawn)
inactive: [1] -6.85% | [2] 10.6% | [3] -4.05% | [4] -33.7% | [5] 4.2% | [6] -3.5%

NC(=S)c1ccc(N=Cc2ccccn2)cc1
inactive: [1] -0.25% | [2] -0.35% | [3] -1.7% | [4] -12.3% | [5] 3.1% | [6] -8%

CCc1cccc(C(C)(C)C)c1NC(=S)NC=C(C#N)C#N
inactive: [1] 27.9% | [2] -11.6% | [3] 36.8% | [4] 26.8% | [5] 17.6% | [6] 45.8%

CCCCCCCCCCCCCCCCCC(=O)[O][Al][O]C(C)C
inactive: [1] -38.1% | [2] -35% | [3] -10.8% | [4] 4.55% | [5] -19.5% | [6] -14.9%

COc1cc(C2C(C(=O)O)=C(CO)Oc3cc4c(cc32)OCO4)cc(OC)c1OC (stereo not drawn)
inactive: [1] -5.4% | [2] 7.35% | [3] -4.95% | [4] 1.1% | [5] -4.6% | [6] 4.25%

O=C1OC2(c3ccc(O)cc3Oc3cc(O)ccc32)C2C3CCC(O3)C12 (stereo not drawn)
inactive: [1] 52.2% | [2] 38.2% | [3] 42.2% | [4] 27% | [5] 37.2% | [6] 40.4%

COC(=O)CCc1ccc(C2CO2)cc1 (stereo not drawn)
inactive: [1] -1.4% | [2] 6.15% | [3] -9.5% | [4] -0.2% | [5] -11.2% | [6] 10.3%

C/C(CC(=O)Nc1ccc(Cl)cc1)=N\NC(=O)C[n+]1ccccc1
inactive: [1] 1.35% | [2] -17.6% | [3] 11.2% | [4] 16.6% | [5] -12.5% | [6] -8.6%

C[C@@H](C1CCC2C3C(=CC(=O)[C@@]21C)[C@H](C)[C@]1(CCC(=O)O1)C1OC31)[C@H]1C[C@]2(C)O[C@@](C)(O1)OC2(C)C (stereo partly drawn)
inactive: [1] -11.2% | [2] -0.9% | [3] -25.9% | [4] -4.85% | [5] -14.2% | [6] 9.15%

From PubChem BioAssay (NCI)
